Screening data as filed in PubChem BioAssay.
PAFAH1B2 FP inh – inhibitors of human PAFAH1B2 | P68402 | recombinant PAFAH1B2, FP-rhodamine activity probe, fluorescence polarization | inhibition, % at 3.39 µM | 340,000 compounds, 1.2% hits | AID 492953;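 active = inhibition above the mean of all tested compounds plus 3 SD, cut at about 24% in these data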;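 also: 0% = enzyme with DMSO and 100% = wells lacking PAFAH1B2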
Target sequence (P68402 whole entry, looked up): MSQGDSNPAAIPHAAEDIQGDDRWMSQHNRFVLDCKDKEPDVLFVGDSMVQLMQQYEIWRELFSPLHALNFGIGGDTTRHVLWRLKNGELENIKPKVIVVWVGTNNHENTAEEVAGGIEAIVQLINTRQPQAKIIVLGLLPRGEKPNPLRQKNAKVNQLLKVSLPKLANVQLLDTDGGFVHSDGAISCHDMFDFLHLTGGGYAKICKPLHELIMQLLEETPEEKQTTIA
PAFAH1B3 inh – inhibitors of human PAFAH1B3; recombinant PAFAH1B3, FP-rhodamine probe, fluorescence polarization; Q15102; inhibition, % at 3.39 µM; AID 492972; 340,000 compounds, 0.28% hits;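 active = inhibition above the screen-wide average of all tested compounds plus 3 SD, cut at about 25% in these data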;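 also: 0% = enzyme with DMSO only and 100% = wells lacking PAFAH1B3 protein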
Target sequence (Q15102 whole entry, looked up): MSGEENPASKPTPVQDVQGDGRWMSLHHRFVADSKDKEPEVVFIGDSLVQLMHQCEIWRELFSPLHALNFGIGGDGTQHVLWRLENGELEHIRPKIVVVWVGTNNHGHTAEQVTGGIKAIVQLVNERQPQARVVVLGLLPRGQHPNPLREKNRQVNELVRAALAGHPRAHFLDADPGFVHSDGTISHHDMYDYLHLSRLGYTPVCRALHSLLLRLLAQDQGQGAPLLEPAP
PME-1 inh – blocks human protein phosphatase methylesterase 1; recombinant PME-1, FP-Rh probe fluorescence polarization; 320,000 compounds, 0.53% hits; Q9Y570; inhibition, % at 5.9 µM;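 active = inhibition above the campaign mean of all compounds plus 3 SD, cut at about 26% in these data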;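 also: competitive labeling of PME-1 active site by serine hydrolase directed probe; 0% = PME-1 with DMSO and 100% = wells lacking PME-1 enzyme; inhibitors block probe labeling so polarization falls and inhibition rises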
pPAFAH FP inh – pPAFAH (human) enzyme inhibition | recombinant pPAFAH, FP-rhodamine probe fluorescence polarization | inhibition, % at 3.39 µM | 330,000 compounds, 1.5% hits;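 active = inhibition above the mean inhibition across the screen plus 3 SD, cut at about 25% in these data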;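 also: inhibitors block binding of the rhodamine activity-based probe so polarization drops; 0% = enzyme with DMSO and 100% = wells lacking pPAFAH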
PAFAH2 inh – inhibitors of human PAFAH2 | recombinant PAFAH2, FP-rhodamine activity probe, fluorescence polarization | inhibition, % at 3.39 µM | 340,000 compounds, 0.99% hits | AID 492956;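 active = inhibition above the mean over all tested compounds plus 3 SD, cut at about 30% in these data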;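 also: inhibitors block probe labeling of enzyme so polarization drops; 0% = enzyme with DMSO and 100% = wells lacking PAFAH2 protein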
Fam108B inh – counter-screen for RBBP9 inhibitors: inhibitors of mouse Fam108B | inhibition, % at 9.51 µM | recombinant Fam108B, FP-Rh probe fluorescence polarization | 300,000 compounds, 0.33% hits;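 active = inhibition above the screen mean inhibition plus 3 SD, computed separately per campaign, cut at about 18% in these data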;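 also: inhibitors lower polarization as less probe binds the enzyme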
* = called active by the depositor; x = no result given. Rows were chosen to be rich in hits. Some 2.9% of all compounds tested hit in one or more screens of this group.

SMILES | PAFAH1B2 FP inh | PAFAH1B3 inh | PME-1 inh | pPAFAH FP inh | PAFAH2 inh | Fam108B inh
Cc1nc(N)nc(N)c1/C=C/C(C)(C)c1ccc(Cl)cc1 | 42* | 0 | x | x | 6 | x
O=C(Nc1nnc(-c2ccccc2)s1)c1cccc(S(=O)(=O)N2CCOCC2)c1 | 3 | 3 | 4 | 0 | 1 | -5
CC(Oc1ccccc1)C(=O)Nc1nnc(S(=O)(=O)N2CCCCC2)s1 (stereo not drawn) | 9 | 4 | -3 | 2 | 6 | -1
CN1CC=C2C(C#N)=C(N)C(C#N)(C#N)[C@H](c3ccoc3)[C@H]2C1 | 14 | 20 | 14 | 32* | 28 | 9
Cc1cc(NC(=O)C2(c3ccccc3)CCCC2)no1 | 25* | 5 | 3 | -4 | 4 | -1
Nc1ccc2nc3c(=O)n(C4CCCCC4)c(=O)[nH]c3nc2c1 | 6 | 9 | 13 | 26* | 20 | 9
O=c1c2c(O)cc(O)cc2oc2c(O)ccc(O[C@H]3O[C@@H](CO)[C@H](O)[C@@H](O)[C@@H]3O)c12 | 8 | 12 | x | 7 | 0 | x
CC(CCCC(C)(C)O)NC(=O)c1ccc2oc(CCc3ccccc3)nc2c1 (stereo not drawn) | 6 | 3 | 0 | 3 | -5 | -1
CC(C)CC(C(=O)Nc1oc(-c2ccco2)c(-c2ccco2)c1C#N)N1C(=O)c2ccccc2C1=O (stereo not drawn) | 3 | 7 | 7 | 32* | 18 | 9
Cc1ccccc1CCNC(=O)CCn1ccc2cc(S(=O)(=O)N3CCCC3)ccc21 | 2 | 9 | 6 | 6 | 10 | -4
O=C(COC(=O)c1cc(-c2ccco2)nc2ccccc12)NCc1ccc2c(c1)OCO2 | 0 | 6 | 4 | 26* | 2 | -5
Cc1ccc(S(=O)(=O)N2CCCCC2)cc1NC(=O)COC(=O)C1CC2C=CC1C2 (stereo not drawn) | -2 | 1 | 2 | 15 | 25 | 0
NNC(=O)c1oc2nc(-c3ccco3)cc(-c3ccco3)c2c1N | x | x | 6 | 34* | x | 13
CN(C)C=Nc1ccccc1C1C=NNC1=O (stereo not drawn) | x | x | 28* | 8 | x | 1
Cc1ccccc1C(=O)N/N=C/c1ccc(OCC(=O)N2CCCCC2)cc1 | 6 | 8 | -2 | 2 | 6 | 2
CC(C)(C)c1ccccc1NC(=O)N1CCNC(=O)C1CC(=O)Nc1ccc(F)cc1 (stereo not drawn) | -4 | 5 | 1 | 1 | 5 | -2
NS(=O)(=O)c1ccc(N/C=C\C(=O)c2ccc(F)cc2)cc1 | 1 | 3 | 4 | 4 | -5 | -1
Cc1c(NC(=O)C(C)OC(=O)C23CC4CC(CC(Br)(C4)C2)C3)c(=O)n(-c2ccccc2)n1C (stereo not drawn) | 48* | 2 | 3 | -8 | -3 | -1
CC1CCN(C(=O)COC(=O)c2ccc([N+](=O)[O-])o2)CC1 | 7 | 12 | x | 28* | 0 | x
CS(=O)(=O)C1=NSC2=NC(=O)/C(=C\c3cccn3-c3ccc(Cl)cc3)C(=N)N21 | 64* | 5 | -24 | -12 | -9 | -14
Cc1ccc(NC(=O)CN2CCN(c3ccccn3)CC2)cc1S(=O)(=O)N(C)C | 4 | -2 | 15 | 2 | 4 | 0
Cc1ccc(S(=O)(=O)Nc2ccc(-c3nc4ccc(C)cc4s3)cc2)cc1 | -7 | -2 | 2 | 26* | -2 | -4
O=C(COC(=O)c1cccc(S(=O)(=O)NCc2ccccc2)c1)Nc1ccccc1OC(F)F | 10 | 6 | 7 | 32* | 43* | -2
CCOc1ccc(NS(=O)(=O)c2ccc(NC(=S)NC(=O)C(C)C)cc2)cc1 | -2 | -1 | 5 | 33* | -6 | -2
COc1ccc(/C=N/NC(=O)c2ccc(CN3C(=O)c4cccc5cccc3c45)cc2)cc1O | 27* | 25 | -2 | 5 | -34 | 9
SMILES | PAFAH1B2 FP inh | PAFAH1B3 inh | PME-1 inh | pPAFAH FP inh | PAFAH2 inh | Fam108B inh
CC(=O)c1cccc(NC(=O)CSc2ncc(C(=O)Nc3ccccc3)c(=O)n2C)c1 | 3 | 7 | 2 | 31* | 4 | -2
CCCc1cc(=O)[nH]c(SCC(=O)N2CCc3ccccc3C2)n1 | 4 | -2 | 5 | -1 | -2 | x
COc1cccc(/C=N/N2CCN(c3ccc(Cl)cc3)CC2)c1OC | 33* | 5 | -6 | 5 | 0 | -9
CC(Oc1ccccc1)C(=O)Nc1nnc(S(=O)(=O)Nc2ccccc2)s1 (stereo not drawn) | 10 | 7 | 1 | 29* | 5 | 0
C=CCSc1nc2ccccc2c2nc(-c3ccccc3)nn12 | -12 | 6 | -1 | -5 | -5 | -1
Cc1ccc(NS(=O)(=O)c2cccc(C(=O)N/N=C/c3ccc4c(c3)OCCO4)c2)c(C)c1 | -14 | -34 | -55 | 32* | -60 | -45
COc1cc(CNc2ccc(N3CCN(C(C)=O)CC3)cc2)ccc1OCc1ccc(F)cc1 | 9 | 9 | 4 | 31* | 2 | -1
CCOC(=O)c1c(N)sc2c1CCC(CC)C2 (stereo not drawn) | 3 | -1 | 0 | 26* | 5 | 5
O=C(O)c1nn(CCOc2ccc(Br)cc2)c(=O)c2ccccc12 | 27* | 1 | 5 | 1 | 10 | -4
CCCCc1cc(=O)oc2c(CN3CCCC3)c(O)ccc12 | 4 | 4 | 2 | -3 | 0 | -3
S=c1[nH]cnc2sc(-c3ccccc3)cc12 | 46* | -6 | 2 | 2 | 1 | 3
CCn1c2ccccc2c2cc(NC(=O)c3ccccc3[N+](=O)[O-])ccc21 | 0 | 8 | 30* | 15 | 4 | 13
CCCCNC(c1ccccc1)c1ccncc1 (stereo not drawn) | 6 | 6 | -2 | -1 | -6 | 0
Cc1ccc(CN(C)C(=O)COC(=O)CSc2ccc(C(N)=O)cc2[N+](=O)[O-])cc1 | 7 | 3 | 0 | 4 | 1 | 0
O=C(N/N=C/c1c[nH]c2ccccc12)C1CC1(c1ccccc1)c1ccccc1 (stereo not drawn) | 4 | 8 | 31* | 9 | 4 | 12
Cc1cc(NS(=O)(=O)c2ccc(NC(=O)CCCOc3ccccc3)cc2)no1 | -3 | 8 | 1 | 4 | -6 | 0
S=c1[nH]nc(-c2ccc(Cl)cc2)n1/N=C/c1ccco1 | 6 | 6 | -3 | 4 | 8 | 1
C#CCn1c(=NC(=O)c2ccc(S(=O)(=O)N3CCCc4ccccc43)cc2)sc2cc(S(N)(=O)=O)ccc21 | -45 | -92 | -98 | -23 | -102 | -76
CO/N=C(/CS(=O)Cc1ccc(Cl)cc1)c1ccc(Cl)cc1 (stereo not drawn) | 12 | -4 | 4 | 27* | -3 | -2
COCCNC(=O)c1onc(CSc2ccc(Cl)cc2)c1C(=O)O | 28* | 6 | 1 | 4 | 10 | 0
Cc1cc(CSc2ccccc2)ccc1NC(=O)c1ccc(C)c([N+](=O)[O-])c1 | 3 | 7 | 1 | -6 | -2 | -4
CCCCCCC(=O)N1CCC(c2nc3c(nnn3Cc3ccccc3Cl)c(=O)[nH]2)CC1 | 3 | -1 | 27* | 1 | 14 | -3
CC(=O)c1cc(C(=O)N2CCCC(CCC(=O)N(C)CCc3ccccn3)C2)cs1 (stereo not drawn) | 1 | 6 | -1 | 0 | 0 | 5
COc1ccc(OC)c(/C=N/c2oc(-c3ccco3)c(-c3ccco3)c2C#N)c1 | 5 | 5 | 8 | 30* | 11 | 2
